ssDAF12 agonist = S. stercoralis DAF-12 nuclear receptor activators, primary screen, cell-based, luminescence, HEK293, GRIP1 co-expression, lit1-tk-luc; HEK293 ssDAF-12/GRIP1 lit1-tk-luc reporter; % of 3 µM dafachronic acid response; activation, % at 6.8 µM; 370,000 compounds, 1% hits; AID 652126, 2013;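 active = activation above the mean over all tested compounds plus 3 SD, cut at about 0.9% in these data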;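 note: 0% = DMSO-only wells and 100% = 3 µM delta7-dafachronic acid wells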
DAX1 inh-1 = DAX1 (NR0B1) inhibitors on StAR promoter, primary screen, cell-based, luminescence, SF-1 (NR5A1), full-length DAX-1. AID 652010, 2013. HEK293T StAR-luciferase reporter, SF-1/DAX-1 repression relief. 370,000 compounds, 1.1% hits. inhibition, % at 6.8 µM;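 active = inhibition above the mean over all tested compounds plus 3 SD, cut at about 3.6% in these data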;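 note: 0% = DAX-1 cells with DMSO and 100% = cells lacking DAX-1 with DMSO; higher inhibition means more luminescence from relief of DAX-1 repression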
hcDAF12 agonist = H. contortus DAF-12 nuclear receptor activators, primary screen, cell-based, luminescence, HEK293, lit1-tk-luc reporter; HEK293 hcDAF-12 lit1-tk-luc reporter; 0% DMSO, 100% Δ7-dafachronic acid; activation, % at 6.8 µM; 370,000 compounds, 1.4% hits;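 active = activation above the mean of all tested compounds plus 3 SD, cut at about 5.5% in these data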;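 note: 100% = response to 3 µM Δ7-dafachronic acid high control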
Rev-erbA mod = modulators of Rev-erb alpha DNA binding, primary screen, biochemical, FITC-DNA, fluorescence polarization, uHTS. Nuclear receptor subfamily 1 group D member 1 (Homo sapiens), P20393. Rev-erbα–FITC-DNA binding, 90 min. activity, % at 10 µM. 370,000 compounds, 0.79% hits. AID 1259318, 2017;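 active = activity above about 14%, limit read from the data; passing the limit was not always enough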;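 note: 0% = DMSO wells with 35 nM protein and 100% = DMSO wells with 750 nM protein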
DAX1 inh-2 = DAX1 (NR0B1) inhibitors, primary screen, cell-based, HEK293, Gal4-DAX1, luciferase luminescence | HEK293 Gal4-DAX1 luciferase reporter | inhibition, % at 6.75 µM | 340,000 compounds, 0.99% hits | Nuclear receptor subfamily 0 group B member 1 (Homo sapiens), P51843;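 active = inhibition above the mean over all tested compounds plus 3 SD, cut at about 4.2% in these data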;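 note: 0% = DAX1-transfected cells with DMSO and 100% = empty-vector control cells with DMSO; inhibition shows as a rise in luminescence from relieved DAX1 repression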
Target sequence (P51843 207-470 limits assumed): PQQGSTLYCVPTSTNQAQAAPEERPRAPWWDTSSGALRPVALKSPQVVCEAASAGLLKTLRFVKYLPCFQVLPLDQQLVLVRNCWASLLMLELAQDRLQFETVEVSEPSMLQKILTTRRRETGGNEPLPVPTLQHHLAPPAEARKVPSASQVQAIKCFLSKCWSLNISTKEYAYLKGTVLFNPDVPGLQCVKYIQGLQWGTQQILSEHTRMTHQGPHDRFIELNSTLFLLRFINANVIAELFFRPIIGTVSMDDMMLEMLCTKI
hgDAF12 agonist = H. glycines DAF-12 receptor agonists, primary screen, cell-based, luminescence, HEK293, GAL4 fusion, UAS-luciferase; HEK293 GAL4-hgDAF12 UAS-luciferase reporter, agonist luminescence; normalized to butyrate control; activation, % at 6.8 µM; 370,000 compounds, 1.8% hits;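 active = activation above a cutoff set at the mean of all screened compounds plus 3 SD, cut at about 10% in these data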;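 note: 0% = DMSO wells and 100% = sodium butyrate wells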
Active calls of the source: *; . = no result shown. Compounds with a hit are over-represented: about 4.8% of the library has one in this group of screens.

SMILES | ssDAF12 agonist | DAX1 inh-1 | hcDAF12 agonist | Rev-erbA mod | DAX1 inh-2 | hgDAF12 agonist
Cc1ccc(Cc2c(-c3cccc(Cl)c3)nc3c4ccccc4ccn23)cc1 | 0 | 1 | 4 | -1 | . | 4
COc1cc(NC(=O)c2[nH]c(C)c(C(C)=O)c2C)c(OC)cc1Cl | -1 | . | 4 | -5 | . | 8
COc1ccc(C(=O)N2CCCC(CCC(=O)NCc3ccc(F)c(F)c3)C2)cc1F (stereo unspecified) | -2 | 1 | -2 | 2 | 0 | 2
Cc1ccc(Nc2nc(N)c([N+](=O)[O-])c(NCCO)n2)cc1C | 0 | 0 | 1 | 0 | 4.4* | 2
CCCN1C(=O)c2n[nH]c(C)c2C1c1ccc2c(c1)OCO2 (stereo unspecified) | 0 | 1 | 0 | 5 | . | -1
CCN(CC)C(=O)c1cccc(NC(=O)CCc2nc3sc4c(c3c(=O)[nH]2)CCCC4)c1 | -1 | -4 | -2 | -6 | -3 | -1
Fc1ccc(C2=Nn3c(nnc3C3CCCCC3)SC2)cc1 | -1 | 0 | -3 | 2 | . | -1
Cc1ccc(N/C=C/C(=O)c2ccc(C)cc2)cc1 | 0 | 3 | 2 | 0 | 3 | 13*
Cc1nn(C)c(C)c1NC(=O)CCl | 1.2* | -1 | 4 | 0 | 1 | -7
CCOc1ccc2c(c1)ncn2Cc1ccccc1 | -1 | 1 | 0 | -6 | 4.7* | 0
O=C(NNC(=O)C1CCCCC1)c1ccncc1 | -1 | 0 | -2 | 4 | 1 | 0
COC(=O)C1=C(C)N(Cc2cccc(C(F)(F)F)c2)C(=NCc2cc(OC)c(OC)c(OC)c2)NC1c1ccccc1 (stereo unspecified) | 0 | 0 | 0 | -3 | . | -1
CCC(=O)N1N=C(c2ccc(Cl)cc2)CC1c1ccco1 (stereo unspecified) | -2 | 0 | -1 | -1 | 5.8* | 1
CC1=NN(c2nc(-c3ccc(C)cc3)cs2)C(=O)C1N=Nc1ccccc1O (stereo unspecified) | 0.9* | 0 | 2 | 5 | . | 1
CC(C)c1ccc(NC(=O)Cc2cn(C)c3ccccc23)cc1 | -1 | 0 | 1 | 2 | 0 | 3
Cc1cc(C)nc(NC(=O)/C=C/c2ccccc2Cl)c1 | 0 | 3 | 4 | -5 | 2 | 12*
COC(=O)/C=C1\OC(C)c2ccccc21 (stereo unspecified) | 1.2* | 1 | 3 | 3 | . | -3
Cc1ccc2c(c1)C1CS(=O)(=O)N(Cc3ccc(F)cc3)CN1C2 (stereo unspecified) | -1 | -1 | -1 | 1 | . | 0
O=C(O)c1nn(-c2cccc(Cl)c2)c(=O)cc1O | 1.2* | 0 | 4 | -2 | -1 | 1
COC(=O)C1CN(Cc2ccc(F)cc2)CCS(=O)(=O)N1Cc1ccc(OC)cc1 (stereo unspecified) | -1 | 1 | 1 | 3 | . | 2
Cn1nc(-c2ccccc2)cc1NS(=O)(=O)c1ccc(C#N)cc1 | -1 | 0 | 0 | 0 | 4.3* | 0
O=C(CCC(=O)c1cccs1)NC(c1ccccc1)c1ccccc1 | -1 | 0 | -1 | 0 | -1 | -4
Cc1cc(O)cc(=O)n1-c1cccc([N+](=O)[O-])c1 | -1 | -1 | 0 | 4 | . | 1
CCOC(=O)[C@@H]1CSCCS(=O)(=O)N1C(=O)[C@H](CCSC)NC(=O)OC(C)(C)C | -1 | 0 | 2 | -2 | . | -1
COc1ccc(OCc2cc(C(=O)N(C)Cc3cc(C)no3)no2)c(Cl)c1 | 0 | 1 | 3 | 3 | 4 | 12*
SMILES | ssDAF12 agonist | DAX1 inh-1 | hcDAF12 agonist | Rev-erbA mod | DAX1 inh-2 | hgDAF12 agonist
N=c1oc2ccc3ccccc3c2cc1-c1nc(-c2ccccc2)cs1 | 0 | 1 | 6.2* | -2 | 1 | 1
Cc1c(Cl)cccc1NC(=O)c1ccco1 | -1 | 0 | -1 | -3 | 0 | 0
CC(C1=CCCCC1)c1cnn(C)c1 (stereo unspecified) | -2 | 0 | -1 | 7 | . | -4
Cc1cc2cc3c(cc2n2c(SCC(=O)Nc4nc(-c5ccccc5)cs4)nnc12)OCO3 | -2 | . | -2 | 21 | . | 0
COc1ccccc1Cc1c(-c2ccc(C#N)cc2)nc2ccc(C)cn12 | -1 | 1 | -1 | 1 | . | 3
Cc1cc(Cl)c2oc(C(=O)N(C)Cc3ccon3)c(C)c2c1 | 0 | 1 | 2 | 6 | 1 | 13*
Cc1ccc(NC(=O)c2ccc(OC(=O)COc3ccc(Cl)cc3C)cc2)cc1 | 0 | 3.9* | 6.1* | 3 | 1 | 13*
CCCc1cc(C(=O)Nc2cc(Cl)ccc2O)no1 | 0 | 1 | 5.6* | 1 | 3 | 11*
NCCC(=O)Nc1ccc(Cl)cc1C(=O)c1ccc[nH]1 | -1 | . | 0 | 0 | . | 3
CC1(C)CC(=O)c2cnc(N3CCc4ccccc43)nc2C1 | 0 | 1 | 6.4* | -1 | 3 | 8
Nn1c(SCc2ccccc2)nc2ccccc21 | 0 | 1 | 2 | 1 | 1 | 12*
O=C(NC1CCCCN(Cc2ccc(Cl)cc2)C1=O)c1ccc(Cl)cc1Cl (stereo unspecified) | -1 | -1 | -1 | 1 | . | 0
COc1cccc(C2CCCCN(C)C2=O)c1 (stereo unspecified) | -2 | 1 | -2 | -8 | 4.6* | 0
COc1ccc(-c2csc(NC(=O)C3=COCCO3)n2)c(OC)c1 | 0 | 3.9* | 0 | 1 | 0 | 5
O=C(CN1C(=O)NC2(CCCCC2)C1=O)NCc1ccc2c(c1)OCO2 | -2 | -1 | -1 | 3 | 7.2* | 1
N=c1oc2ccc3ccccc3c2cc1C(N)=S | -2 | 2 | 2 | -1 | 2 | -3
Cc1ccc2oc(=O)c3cnn(CC(=O)N4CCc5ccccc5C4)c3c2c1 | -1 | 0 | 1 | 5 | 6.3* | 3

Bioassay records: PubChem BioAssay, several laboratories
